ELG1 DNA repair: qHTS screen for small molecules that inhibit ELG1-dependent DNA repair in human embryonic kidney (HEK293T) cells expressing luciferase-tagged ELG1; Potency, µM (titrated, usually from 46.1 µM), actives largely listed as inhibitors; actives 2.3% (n = 330,000); AID 504467, 2011; HEK293T ELG1-luciferase reporter, luminescence, 16 h; DNA damage induced by 5-fluorouridine; further: nearly all actives have a fitted effect of over 55% in size
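Luminescence from the luciferase reporter, measured 30 min after ONE-Glo reagent at room temperature, was the read-out. Beforehand, 2,000 cells per well were exposed for 16 hr at 37 °C to 5-fluorouridine together with compound or vehicle.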
TDP1 cell CPT: qHTS for Inhibitors of human tyrosyl-DNA phosphodiesterase 1 (TDP1): qHTS in cells in presence of CPT; chicken DT40 Tdp1-/-;hTDP1 cells + 20 nM CPT, ATP luminescence, 48 h; Potency, µM (doses to about 46.2 µM), hits mostly inhibitors; actives 12% (n = 420,000); further: nearly all actives have a fitted effect of over 55% in size
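Cell growth measured by CellTiter-Glo luminescence after a minimum 48 h, 37 C compound exposure with 20 nM CPT in Tdp1-knockout DT40 cells stably expressing hTDP1, seeded 400/well; qHTS titration format.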
HT1080NT lethal: qHTS for induction of synthetic lethality in tumor cells producing 2HG: qHTS for the HT-1080-NT fibrosarcoma cell line; Potency, µM (top dose mostly 46.1 µM), usual class: cytotoxic; actives 1.6% (n = 360,000); HT-1080-NT fibrosarcoma viability, CellTiter-Glo ATP luminescence, 48 h; AID 686970, 2013;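 further: NT is the 2HG producing partner of a matched IDH1 knockdown line; nearly all actives have a fitted effect of over 55% in size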
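HT-1080-NT; 750 cells/well; 5% FBS RPMI; 48 h compound, 37 degrees C; CellTiter-Glo luminescence; curve fitting and curve-class assignment.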
TDP1 cell noCPT: qHTS for Inhibitors of human tyrosyl-DNA phosphodiesterase 1 (TDP1): qHTS in cells in absence of CPT; DT40 Tdp1-/- hTDP1 cells, no CPT, ATP luminescence, 48 h; Potency, µM (titrated, usually from 46.2 µM), hits mostly inhibitors; actives 15% (n = 420,000); further: nearly all actives have a fitted effect of over 55% in size
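Luminescent ATP content (CellTiter-Glo) served as the growth readout. Knockout chicken DT40 cells expressing human TDP1 were exposed to compounds without camptothecin for a minimum 48 hr at 37 °C.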
IL-1B inflam inh: qHTS for Inhibitors of Inflammasome Signaling: IL-1-beta AlphaLISA Primary Screen. THP-1 LPS/ATP IL-1B secretion, AlphaLISA, 16 h; hits give low values. activity change, % at 57.5 µM. actives 4.7% (n = 360,000); in the data active means activity change below about -50%; inconclusive means mostly about -30% to -49%
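Secreted IL-1B measured by AlphaLISA bead assay after 16 h compound exposure of THP-1 cells; compounds (final up to 57.5 uM) added 1 h before LPS (250 ng/mL) and ATP (1.25 mM) stimulation; lower signal means less secretion.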
HT1080 IDH1KD tx: qHTS for induction of synthetic lethality in tumor cells producing 2HG: qHTS for the HT-1080-IDH1KD cell line | HT-1080 IDH1 knockdown viability, ATP luminescence, 48 h | Potency, µM (highest dose often 46.1 µM), actives largely listed as cytotoxic | actives 2% (n = 360,000)
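Cytotoxicity counter-line: IDH1KD HT-1080, 48 h, CellTiter-Glo. Curves classed by r2, magnitude and activity.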
A number is an active result; i = inactive; ? = inconclusive; nt = not tested or not shown; [ ] = remark or other dose. Hits are enriched below; roughly 19% of the tested compounds scored in any of these assays. Unless noted, the call rests on the fitted dose curve; in most records, active means well fitted curve in the direction sought with a large enough effect; inconclusive means small, poorly fitted or top-dose-only effect, or another doubt; inactive means no such curve, though single readings can be large; an effect the other way counts as inactive or inconclusive.

SMILES	ELG1 DNA repair	TDP1 cell CPT	HT1080NT lethal	TDP1 cell noCPT	IL-1B inflam inh	HT1080 IDH1KD tx
CC(C)CCNC(=O)C(c1ccc(O)cc1)N(C(=O)C1COc2ccccc2O1)c1cccc(O)c1 (stereo unspecified)	?	?	i	21µM	-76	?
O=C(CN1CCN(c2ccc(O)cc2)CC1)Nc1ccccc1C(=O)NCCc1ccccc1	?	?	i	25.9µM	i	i
CC(C)=CCN1CCN(Cc2c[nH]c3ccccc23)CC1CCO (stereo unspecified)	i	?	i	?	i	i
Oc1cccc2ccc(/C=C/c3cccs3)nc12	?	15.8µM	?	14.1µM	i	11.2µM
COC(=O)[C@@]1(Sc2ccc(C)cc2)CC(=O)N[C@@H]1c1ccco1	nt	i	i	i	i	i
COCc1c(C(=O)NCC2CCCN(C)C2)cnn1-c1ncc2c(n1)-c1ccccc1CCC2 (stereo unspecified)	nt	i[9.04 µM]	nt	i	nt	nt
CC(=O)Oc1ccccc1/C=C/c1ccc2ccccc2[n+]1C	?	20.6µM	?	16.4µM	-57.1	?
CN(Cc1ccccc1)Cc1nc2scc(-c3ccccc3)c2c(=O)[nH]1	?	13µM	i	?	i	i
CCn1c(/C=C/c2ccccc2)nc2ccccc2c1=O	i	?	i	?	i	i
COc1ccc2c(c1)CCc1cnc(-n3ncc(C(=O)NCc4cc(C)no4)c3C3CC3)nc1-2	nt	i[9.04 µM]	nt	i	nt	nt
CCc1cccc(CC)c1NC(=O)COC(=O)c1ccccc1-c1nc2ccccc2s1	?	21µM	i	16µM	i	i
CCn1nc(C)c(CNC(=O)c2cc(COc3ccccc3SC)on2)c1C	i	21µM	i	?	i	i
COC(=O)[C@]12CCCCC=C1N(Cc1ccc(Cl)cc1Cl)C(=O)[C@H](CC(=O)NCCc1ccccc1OC)C2	nt	?	?	?	-61	?
CCc1ccc(-c2nnn(CC(=O)N(C3CCCC3)C3CCS(=O)(=O)C3)n2)cc1 (stereo unspecified)	i	i	i[9.24 µM]	i	i	i
c1ccc(C2Nc3ccccc3Oc3ccccc32)cc1 (stereo unspecified)	i	i	i	i	i	i
COc1ccccc1OCc1ccc(C(=O)NCC(C)C)o1	i	i	i	i	i	i
CCCCN(CC)CCNC(=O)c1cc2c(=O)n(CC)c3ccccc3c2s1	?	16µM	i	21µM	?	i
COc1ccc(N2C(=O)CC(Nc3ccc(C)cc3)C2=O)cc1 (stereo unspecified)	i	i	i	i	i	i
CCN(CC)CCN(C(=O)c1ccco1)c1nc2c(C)c(C)ccc2s1	nt	23µM	nt	21µM	nt	nt
O=C1CC(=O)N2N=C(c3ccc([N+](=O)[O-])cc3)SC2=N1	i	i	i	?	i	i
COc1ccccc1NC(=O)CCNS(=O)(=O)c1ccc2[nH]c(=O)oc2c1	i	23µM	i	?	i	i
O=C(NC(=S)N1CCN(Cc2ccc3c(c2)OCO3)CC1)c1cccc(Br)c1	i	16µM	i	15µM	i	i
CC1CCCC(NC(=S)Nc2cccc(S(=O)(=O)N(C)C)c2)C1C (stereo unspecified)	?	?	i	18µM	i	?
COC(=O)C1CCCCN1Cc1ccc2c(c1)CN(C(=O)c1ccc(C)s1)CCO2 (stereo unspecified)	nt	i[9.04 µM]	nt	i	nt	nt
Cc1ccc(CN(CC2CCCO2)C(=O)CN2C(=O)C(C(C)C)Oc3ccccc32)o1 (stereo unspecified)	?	26µM	i	?	i	i
SMILES	ELG1 DNA repair	TDP1 cell CPT	HT1080NT lethal	TDP1 cell noCPT	IL-1B inflam inh	HT1080 IDH1KD tx
COC(=O)C1=C(C)N(CCCC(=O)O)C(=O)NC1c1ccccc1OS(=O)(=O)c1ccccc1[N+](=O)[O-] (stereo unspecified)	nt	i	i	i	i	i
CCCCNC(=O)c1cccc2c(=O)c(C)c(-c3ccccc3)oc12	?	?	i	?	i	i
COCCNc1cc(N2CCN(C3CCCCC3)CC2)c2noc3c2c1C(=O)c1ccccc1-3	nt	18.4µM	nt	16.4µM	nt	nt
CCOc1ccc(CN(C)CC(=O)Nc2ccc([N+](=O)[O-])cc2Cl)cc1	?	?	i	18µM	i	i
CCOC(=O)c1c(NC(=O)CSc2n[nH]c(N)n2)sc(CC)c1C	i	i	i	i	-92	i
COc1ccc(C(CC(=O)O)N2Cc3ccccc3C2=O)cc1 (stereo unspecified)	i	i	i	i	i	i
COc1ccc(NC(=O)CCn2nc(C)cc2C)cc1	i	i	i	i	i	i[9.24 µM]
COc1ccc2cc(/C(C)=N/NC(=S)Nc3cc(S(=O)(=O)N4CCOCC4)ccc3N3CCOCC3)ccc2c1	4.61µM	nt	nt	nt	nt	nt
CS(=O)(=O)N1CCC2(CCN(c3cccc(-c4ccccc4)c3)CC2)CC1	nt	?	nt	21µM	nt	nt
Cc1nc(CN2CCN(C(=O)c3ccc(C(C)(C)C)cc3)CC2)cs1	i	?	i	10µM	?	i
CN(Cc1ccccc1)C(=O)c1ccc(NC(=O)Cc2cccc(NC(=O)C3CCN(C(=O)C4CCCC4)CC3)c2)cc1	10.3µM	?	i	?	i	i
O=C(Nc1ccccc1Oc1cccnc1)C1CCCN(C/C=C/c2ccc(F)cc2)C1 (stereo unspecified)	?	?	i	?	-59	i
COCCNC(=S)N(CCc1c(C)[nH]c2ccc(Cl)cc12)Cc1cccs1	?	?	21µM	?	-92	?
COc1cccc(NC(=O)Cn2cc(S(=O)(=O)N3CCCC3)c(S(=O)(=O)N3CCCC3)c2)c1	nt	i	nt	i	nt	nt
Cc1cc(Sc2ncnc(N)c2[N+](=O)[O-])ncn1	?	0.29µM	13µM	0.92µM	-100	7.3µM
O=S(=O)(c1ccccc1)[C@@]1(c2ccc(Br)cc2)C[C@@H]2ON=C(c3ccccc3)[C@@H]2C1	i	?	i	11.6µM	i	i
CN(CC1COc2ccccc2O1)C(=O)c1ccc(Cl)c(S(=O)(=O)N2CCCCCC2)c1 (stereo unspecified)	?	16µM	i[9.24 µM]	?	i	i
CC(C)Cc1ccc(C(C)C(=O)Nc2ncccn2)cc1 (stereo unspecified)	i	i	i	?	i	i
CN(C)c1ccc(NC(=O)CSC2=Nc3ccccc3C3=NC(CC(=O)NCc4ccccc4)C(=O)N23)cc1 (stereo unspecified)	nt	i	nt	i	nt	nt
O=C(C1=C[C@H](c2coc3ccccc3c2=O)C[C@H](OCc2ccc(CO)cc2)O1)N1CCN(Cc2ccc3c(c2)OCO3)CC1	13µM	7.3µM	i	7.3µM	nt	i
